Inconclusive results are not listed. Where a call stands in place of a potency, no number is given. Unmarked numbers belong to inactive results. Activity calls are given as the source filed them. Calls come from the whole dose curve; as a rule, active = well fitted curve in the direction sought with a large enough effect; inconclusive = small, poorly fitted or top-dose-only effect, or another doubt; inactive = no such curve, though single readings can be large; an effect the other way counts as inactive or inconclusive.
What was measured:
[1] = Primary qHTS for inhibitors of nuclear receptor binding SET domain protein 2 (NSD2) in an isogenic RCH-ACV NSD2 p.E1099K mutant (9B) (AID 1645876); details: RCH-ACV NSD2 E1099K (9B) viability, CellTiter-Glo, 72 h; series mostly up to 44.9 µM
[2] = Primary qHTS for inhibitors of nuclear receptor binding SET domain protein 2 (NSD2) in an RCH-ACV wild type WT cells (2C) (AID 1645877); details: RCH-ACV (leukaemia line) NSD2 WT (2C) viability, CellTiter-Glo, 72 h; series mostly up to 44.9 µM
Note: nearly all actives have a fitted effect of over 70% in size.

| SMILES | Potency [1] | Potency [2] | activity change, negative = viability loss [1] | activity change, negative = cell killing [2] |
| --- | --- | --- | --- | --- |
| C[C@H]1[C@H](C)CC[C@]2(C(=O)O)CC[C@]3(C(=O)O)C(=CCC4[C@@]5(C)CC[C@H](O[C@@H]6O[C@H](C)[C@@H](O)[C@H](O)[C@H]6O)C(C)(C)C5CC[C@]43C)[C@H]12 (some centres undefined) | inactive | inactive |  |  |
| CCC(C)(O)C(O)C(=O)OCc1ccc(O[C@@H]2O[C@H](CO)[C@@H](O)[C@H](O)[C@H]2O)cc1 (some centres undefined) | inactive | inactive |  |  |
| NC(=O)c1ccc(OCC2NC(=O)C3CCCN3C2=O)cc1 (centres undefined) | inactive | inactive |  |  |
| COC1=CC(=O)C[C@@H](C)[C@]12Oc1cc(OC)cc(OC)c1C2=O | inactive | inactive |  |  |
| COC(=O)C12C(=O)C(C)=C(O)C1(C)C(C)=CC1C34CCC(OC3=O)C(C)(C)C4CCC12C (centres undefined) | inactive | inactive |  |  |
| C[C@@H]1O[C@@H](O[C@H]2[C@H](O)[C@@H](O)[C@H](OC[C@H]3O[C@@H](OC(=O)[C@]45CCC(C)(C)C[C@H]4C4=CCC6[C@@]7(C)C[C@H](O)[C@H](O[C@@H]8O[C@H](CO)[C@@H](O)[C@H](O)[C@H]8O)[C@@](C)(C(=O)O)C7CC[C@@]6(C)[C@]4(C)CC5)[C@H](O[C@@H]4O[C@H](CO)[C@@H](O)[C@H](O)[C@H]4O)[C@@H](O)[C@@H]3O)O[C@@H]2CO)[C@H](O)[C@H](O)[C@H]1O (some centres undefined) |  |  | -12.2% [at 9.23 µM] | -0.13% [at 9.23 µM] |
| CC1CCC2C(C(=O)O)=CC3C(O)C(C)(C)CC123 (centres undefined) | inactive | inactive |  |  |
| O=C(CCO[C@@H]1O[C@H](CO)[C@@H](O)[C@H](O)[C@H]1O)c1ccc(O)cc1 | inactive | inactive |  |  |
| OCC1OC(Oc2cc(O)c3c(c2)OC(c2ccc(O)cc2)C(O)C3)C(O)C1O (centres undefined) | inactive | inactive |  |  |
| C[C@@H]1CC[C@]2(C(=O)O)CC[C@]3(C)C(=CCC4[C@]5(C)C(CC[C@]43C)C(C)(C)[C@@H](O)[C@H](O)[C@@H]5O)C2[C@]1(C)O (some centres undefined) | inactive | inactive |  |  |
| CC(C)CC(=O)n1cc(C(N)=O)c(=O)cc1C(O)c1ccccc1 (centres undefined) | inactive | inactive |  |  |
| COc1cc(/C=C/C(=O)O[C@H]2[C@H](O)[C@@H](CO)O[C@@]2(CO)O[C@H]2O[C@H](COC(=O)c3ccc(O)cc3)[C@@H](O)[C@H](O)[C@H]2O)cc(OC)c1OC | inactive | inactive |  |  |
